This note sets out measurements from ChEMBL document CHEMBL4513216, “Probing the Open Global Health Chemical Diversity Library for Multistage-Active Starting Points for Next-Generation Antimalarials” (ACS Infect Dis, 2020).

Hit rate of the full screen: of about 68,000 compounds, about 2,700 (4%) showed an effect of 50% or more. The entries come from a sample that favours strong results as a whole.

In the experiment the test system is Plasmodium berghei. Description: Screen against P. berghei liver stage (PbLuc), transformed with Luciferase, at 2uM. In kind it is functional, HepG2. The note with it: tested at 2 uM.
Regarding `CCc1cc(CN(C)C(=O)c2cnc3c(c2)nc(N)n3CC)on1`, the INHIBITION is on record as 6.85%. `O=C1CC(c2ccc(CO)o2)c2cnn(Cc3ccco3)c2N1` (stereo unspecified): the INHIBITION was determined as -1.11%. In the case of `CCS(=O)(=O)NCc1cccnc1N1CCCC(O)C1` (stereo unspecified), the INHIBITION was found to be -5.31%. With `CCc1nnc(CN(C)C2CCCN(Cc3noc(C4CC4)n3)C2)o1` (stereo unspecified) the figure was -7.13%; with `CC1=Nc2c(c(=O)[nH]n2C(C)C)C(c2cccs2)S1` (stereo unspecified), 63.91%; with `Cc1noc(C)c1CN1CCN(C(C)c2nc(C3CC3)no2)CC1` (stereo unspecified), 33.22%.

Regarding `CCS(=O)(=O)N1CCc2ccc(NC(=O)Nc3ccc(F)cc3F)cc21`, the INHIBITION was 36.98%. Consider `CN(C)c1nc2c(c(N3CCC4(CCCNC4=O)C3)n1)CCCC2` (stereo unspecified), for which the INHIBITION amounted to 42.17%. For the molecule `CC(NC(=O)c1ccoc1)C(=O)N(C)Cc1cccc(C(F)(F)F)c1` (stereo unspecified), the INHIBITION worked out at 2.51%. As for `COCC(=O)N1CCC(c2csc(NC(C)=O)n2)CC1`, the INHIBITION was found to be -2.2%. With `CS(=O)(=O)NCc1ccc(NC(=O)CC2=CCCCC2)cc1` the figure was 35.9%; with `Cn1c2ccccc2c2ncn(CCN3CCOCC3)c(=O)c21`, 61.75%. With `Cc1ccc(CNC(=O)CCNS(C)(=O)=O)cc1` the figure was 13.36%; with `O=C(CCc1ccc(-c2ccccc2)[nH]1)N1CCCC(n2ccnc2)C1` (stereo unspecified), -13.92%. In the case of `Cc1ccc(C(=O)N(C)Cc2nccn2CC(F)(F)F)cn1` it was -4.59%. As for `CN(Cc1n[nH]c2c1CCCC2)c1cc(N2CCOCC2)nc(N)n1`, the INHIBITION was -32.88%. Turning to `COCc1nc(CNc2cc(C)on2)cs1`, the INHIBITION is given as -65.51%.

On to `O=C(Cc1cccnc1)NCCSc1ccccc1F`, for which the INHIBITION is -10.89%. For `Cc1c(C2CCOC(C)(C)C2)nc(N)c(C#N)c1-c1ccc(O)cc1` (stereo unspecified), the INHIBITION was -11.34%. For the molecule `CC1CCCCN1C(=O)COc1nc(C(C)(C)C)no1` (stereo unspecified), the INHIBITION is reported as 47.04%. For the molecule `CCC(C)NC(=O)CCc1ccc(OCC(F)(F)F)c(OC)c1` (stereo unspecified), the INHIBITION turned out to be 51.94%. For the molecule `CC(NC(=O)Cn1cc(-c2ccccc2)cn1)C1CC1` (stereo unspecified), the INHIBITION is given as 35.65%. For the molecule `C=c1ncsc1=C1NN=C(C2CCCN2C(=O)CCn2ccc(C)n2)O1` (stereo unspecified), the INHIBITION is -16.2%. Regarding `CCC(C(=O)NCc1csc(N2CCOCC2)n1)n1cccn1` (stereo unspecified), the INHIBITION is on record as 17.78%.

Regarding `Cc1nc(C)n(CC2CN(CCc3ccncc3)CCO2)n1` (stereo unspecified), the INHIBITION is reported as 70.27%. With `c1ccc(OCC2CC2)c(CNC2CCc3ncnn3C2)c1` (stereo unspecified) the figure was 54.2%; with `Cc1cc2c(cc1Cl)C=CC1(CCN(CC(=O)N3CCOCC3)CC1)O2`, -4.78%. In the case of `CCC(C)NC(=O)c1cc(S(N)(=O)=O)c(Br)s1` (stereo unspecified) it was -70.18%. With `COc1cccc(NC(=O)C(C)Cn2cc(Cl)cn2)c1` (stereo unspecified) the figure was 36.45%. On to `O=C(NCC1CC1)C1CN(C(=O)c2ccco2)CC12CCOCC2` (stereo unspecified), for which the INHIBITION is recorded as 14.39%. With `CC(NC(=O)c1sccc1C1CC1)c1ccc2c(c1)CC(=O)N2` (stereo unspecified), the INHIBITION is recorded as 51.14%. In the case of `CC(C)c1cnc(CN(C)C2CCN(CCc3cnn(C)c3)C2)o1` (stereo unspecified), the INHIBITION is listed as 5.59%. With `CN(C)CCN1C[C@@H]2OCCN(Cc3cnn(C)c3)[C@@H]2C1`, the INHIBITION came out at 33.4%. As to `O=C(c1c[nH]c(=O)[nH]c1=O)N1CCCC(c2cnccn2)C1` (stereo unspecified), the INHIBITION was -15.93%. Regarding `COc1cccc(CC(=O)N2CC[C@@H](OC)[C@@H]2Cc2cccnc2)c1`, the INHIBITION was 8.18%. As for `NC(=O)C1CCN(CCCNC(=O)Nc2nccs2)CC1`, the INHIBITION came out at 28.14%. With `COc1ccc(OCc2cc(C(=O)N3CCSCC3)n[nH]2)c(Cl)c1`, the INHIBITION is 8.48%.

For `O=C(C1CC1)N1CC2(CCNCC2)C1`, the INHIBITION came to 60.6%.

Consider `c1ccn2cc(CN3CCCC(c4ccn[nH]4)C3)nc2c1` (stereo unspecified), for which the INHIBITION turned out to be 13.4%.

For the molecule `CSCCC(=O)NS(=O)(=O)c1ccc2c(c1)OCCO2`, the INHIBITION is -14.75%. With `CCN1CCN(C(=O)NC(C)c2noc(-c3ccccc3)n2)CC1` (stereo unspecified) the figure was 88.75%. Consider `N[C@H]1CN(C(=O)c2ccc(Cl)cc2O)C[C@@H]1C1CC1`, for which the INHIBITION is on record as -6.83%. Consider `Cc1ccc(CCN2CCCC23Cc2ccccc2CNC3=O)cc1` (stereo unspecified), for which the INHIBITION is on record as 57.24%. On to `COc1ccccc1CC(=O)N1CCC(NCc2ccncc2)CC1`, for which the INHIBITION worked out at 44.71%. With `CN(C)CCOCc1cncc2c1CCN(C(=O)C1CCOCC1)C2` the figure was 26.48%. As to `CC(C)(C)c1nc(CN2CCC(N3CCCCC3)CC2)no1`, the INHIBITION is on record as 40.47%.

Turning to `CCc1noc(C)c1C(=O)N1CCCN(Cc2cscn2)CC1`, the INHIBITION is recorded as -2.47%. In the case of `COc1ccc(C[C@H]2CN(C(=O)CS(C)(=O)=O)CC[C@H]2OC)cc1`, the INHIBITION is recorded as 39.18%. Take `CCOc1ccc(C(=O)N(CCOC)Cc2c(C)nn(CC)c2C)o1`: the INHIBITION is listed as 65.1%. `Cc1cc(N2CCN(C(=O)c3cnn(C(C)C)c3)CC2)cc(C)n1`: the INHIBITION turned out to be 44.95%. With `CCN(CC)C(CNC(=O)c1cccnc1-n1cncn1)c1ccsc1` (stereo unspecified) the figure was 28.81%; with `Cc1cnn(C2CN(Cc3nc(-c4ccsc4)no3)C2)c1`, 56.02%; with `CO[C@@H]1CN(Cc2scnc2C)[C@@H]2CCCO[C@@H]21`, 34.23%. With `CC(C(=O)NCc1ccc(N2CCNC(=O)C2)cc1)c1cccs1` (stereo unspecified) the figure was -25.44%; with `COc1ccccc1CCNC(=O)N(C)C(C)CS(C)(=O)=O` (stereo unspecified), 50.46%; with `Cc1nonc1CN(C)Cc1nc(-c2cccc(F)c2F)oc1C`, -25.82%. As to `COc1ccc(NC(=O)NC(C)Cn2cccn2)cn1` (stereo unspecified), the INHIBITION was -40.27%. With `Cc1ccc(C(O)CNC(=O)Nc2cc(C)nn2C)cc1` (stereo unspecified), the INHIBITION is reported as -15.64%. For the molecule `Cc1cnc(N2CC3(CCN(Cc4cccnc4)C3)C2)nc1`, the INHIBITION was found to be 9.53%. Regarding `O=C(NS(=O)(=O)c1ccccc1C(F)(F)F)c1cccc2c1OCCO2`, the INHIBITION came out at 37.69%. Regarding `Cn1ccc2c(C(=O)N3CCN(C(=O)C4CCCC4)CC3)cccc21`, the INHIBITION turned out to be 16.64%. Take `Cn1c(-c2ccccc2Cl)nc2cc(C(=O)NCC3(CO)CC3)cnc21`: the INHIBITION came to 58.53%. As to `CCS(=O)(=O)CCNC(=O)[C@@]12CNC[C@@H]1CN(C1CCCC1)C2`, the INHIBITION is -13.8%. In the case of `Cc1ncsc1CCN(C)C(=O)CN1CC2(CCCC2)CC1=O`, the INHIBITION came out at 52.3%.

With `Cc1ccccc1C(C(=O)N(C)Cc1cnn(C)c1)N(C)C` (stereo unspecified), the INHIBITION worked out at -15.75%. In the case of `OCC1CCCN1c1cc(NCc2cc3ccccc3o2)ncn1` (stereo unspecified) it was -15.36%.
